Pf Dd2 growth: inhibitors of Plasmodium falciparum Dd2 growth | P. falciparum Dd2 growth, SYBR Green, 72 h | Potency, µM (highest dose often 28.9 µM), without a hit: at the highest dose activity, negative = inhibition, usual class: inhibitors | 120,000 compounds, 4.3% hits | AID 1347417; active means well fitted inhibition curve with a large enough effect;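 further: plate controls were DMSO vehicle for no effect and reference drug for full effect; nearly all actives have a fitted effect of over 65% in size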
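Infected erythrocytes (Dd2, 0.3% parasitemia, 2.5% hematocrit final) are added to compound in RPMI-1640/Albumax II medium, grown 72 h at 37C in low oxygen, then lysed with saponin/Triton-X containing SYBR Green and read by fluorescence.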
The depositor's hits bear a star; i = inactive; [ ] = dose if it differs, or a comment. The sample as a whole holds a higher share of hits than the screen did. Potency means the concentration at half of the fitted maximal effect.

SMILES	Pf Dd2 growth
Cc1cc(N2CCN(C)CC2)nc2ccc(NC(=O)c3ccc(C(C)(C)C)cc3)cc12	6.3µM*
c1cncc(Nc2cc3c(cn2)CN(CC2CCOCC2)CCN3)c1	-13%[44.1 µM]
CN(C)S(=O)(=O)c1ccc(C(=O)NCCSc2c(-c3ccc(Cl)cc3)[nH]c3ccccc23)cc1	8.9µM*
Cc1noc2c(N3CC[S+](=O)([O-])CC3)cc(-c3cccnc3)nc12	8%[44.1 µM]
CN(C)c1ccc(CN2CCC3(CC2)C(=NC2CCCCC2)NC(=O)N3c2cccnc2)cc1	7%
COc1ccc(OC)c(CN2CCNc3cc(Nc4ccccc4)ncc3C2)c1	3.5µM*
O=C(c1ccncc1)N1CC2CCC(C1)N2Cc1cccc(-c2ccsc2)c1	8%
CC(=O)N1CCN(c2cncc(C(=O)N3CCOCC3)n2)CC(O)C1 (stereo not given)	-4%
COc1ccccc1-c1ccc2ncc(Nc3ccc(C(N)=O)cc3)n2n1	i
C#CCn1c(=O)n(-c2cccc(Cl)c2C)c(=O)c2c3c(sc21)CN(C(C)=O)CC3	7%
COc1ccc(C(=O)N2CCc3ccc(C(=O)NCc4ccccc4)cc32)cc1	i
CCOc1ccc(CN2C[C@@H]3C(=O)N(Cc4ccc5c(c4)OCO5)C(=O)[C@@H]3C2)cc1	-15%
CCOc1ccc(-c2nnc(SCC(=O)NC3CCCC3)nc2-c2ccc(OCC)c(OC)c2)cc1OC	91%
C#CCN(C)C(=O)[C@@H](C)C1CC[C@@]2(C)Cc3sc(NC)nc3[C@@H](C)[C@@H]2[C@H]1O (stereo not given in full)	i
CC(C)N1CC2CCC(C1)N2Cc1cccc(C#N)c1	-8%[44.1 µM]
CCC(=O)C1=C(c2ccc(OC)c(OC)c2)N(C(=O)CC)n2c(CC)nnc2S1	1.4µM*
COc1ccc(NC(=O)c2ccco2)cc1NC(=O)COc1ccc(C)cc1C	2.8µM*
O=Cc1ccc(-c2ccc(O)cc2)cc1	3%[44.1 µM]
CCCS(=O)(=O)N1CCC2(CCCCO2)CC1	8%
CCC(C(=O)NC1CCCCC1)n1c(SCc2cccc(C)c2)nc2ccncc21 (stereo not given)	-30%
O=C(c1cccc(Cn2cccn2)c1)N1CCCC(OCc2cccnc2)C1 (stereo not given)	20%
Oc1c(C(c2ccc(Br)cc2)N2CCOCC2)sc2nc(-c3ccco3)nn12 (stereo not given)	2%
O=S(=O)(c1ccc(-c2cc(C(F)(F)F)on2)s1)N1CCN(c2ccccc2)CC1	12%
CCC(=O)N1CCc2cc(Br)cc(S(=O)(=O)N3CCCC(C(=O)Nc4cc(C)ccc4OC)C3)c21 (stereo not given)	i
O=C(Cn1nc2n(c1=O)CCCC2)Nc1ccc(Br)cc1	-19%
SMILES	Pf Dd2 growth
Cn1c(CCNC(=O)C[C@H]2NC(=O)c3ccccc3NC2=O)nc2ccccc21	-22%
COc1ccc(-n2nc(C3CCCN(C(=O)C(C)(C)C)C3)[nH]c2=O)cc1 (stereo not given)	i
CC(C(=O)Nc1ccccc1C(F)(F)F)n1nc(-c2ccccc2)c2c(c1=O)CCCC2 (stereo not given)	-19%
CCNC(=O)NC[C@H]1C[C@@H]2CCN1C[C@@H]2c1cc(-c2cccs2)nn1C	i
Cc1cncc(C(=O)N2CCOc3c(O)cc(-c4nc5ccccc5s4)cc3C2)c1	7.9µM*
CC(C)NC(=O)N[C@H]1C[C@@H](c2nc(-c3ccc4c(c3)OCO4)no2)N(C)C1	i
O=C(Cc1cccc(Cl)c1)N1CCCC(c2nn(-c3cccc(Cl)c3)c(=O)[nH]2)C1 (stereo not given)	10µM*
COc1ccc(-c2cc([C@H]3CN4CC[C@H]3C[C@@H]4CN)nc(C)n2)cc1OC	11µM*
N#Cc1ccc(CN2CCC3(C2)C(=O)Nc2ccccc23)cc1 (stereo not given)	-10%
CN(Cc1cccnc1)c1nc2c(c(=O)[nH]1)CCN(Cc1ccc(F)c(Cl)c1)CC2	-17%[5.79 µM]
Cc1nc(-c2ccco2)cc([C@H]2CN3CC[C@H]2C[C@@H]3CNC(=O)C2CC2)n1	i
CCOc1ccccc1NC(=O)Cn1c(=O)n(Cc2ccccc2)c(=O)c2c3c(sc21)CN(C(C)=O)CC3	-21%
Cn1nccc1C(=O)N1CCC2(CCCN(Cc3cccc(F)c3F)C2=O)C1 (stereo not given)	-18%
COc1ccc(OCC(=O)Nc2cc(-c3nc4ccccc4s3)ccc2C)cc1	3%
COc1ccc(S(=O)(=O)NC[C@H]2C[C@@H]3CCN2C[C@@H]3CN2CCc3ccccc32)cc1	11µM*
COc1ccc(OCC(=O)Nc2ccc(Cl)c(-c3nc4ncccc4o3)c2)cc1	7.9µM*
Cc1noc2c(-c3cccc(CO)c3)cc(-c3ccc(F)cc3)nc12	15%[44.1 µM]
O=C(c1ccc(C(F)(F)F)cc1)N1CCC2(C1)C(=O)N(Cc1ccccc1)c1ccccc12 (stereo not given)	-15%
Cn1c(COc2cccc(CN3CCCC3)c2Cl)nnc1C1CC(N)C1 (stereo not given)	-14%
Cc1noc(C)c1CC(=O)N1[C@H]2CC[C@@H]1c1cnc(-c3ccc(F)cc3)nc1C2	-16%
CCOc1ccc(C(=O)Nc2cc(-c3nc4ccccc4o3)ccc2C)cc1Cl	20%
CCCOCc1cc(CN2CCN(c3cccc(Cl)c3)CC2)c(O)c2ncccc12	3.2µM*
COCCc1nncn1C1CCN(S(=O)(=O)c2cccc(Cl)c2)CC1	-11%
CCOc1ccc(-n2nc3ccc(NC(=O)c4ccc(-c5cccc(Cl)c5)o4)cc3n2)cc1	2.8µM*
COc1ccc(Nc2ncncc2-c2nc(-c3ccccc3)no2)cc1OC	i
SMILES	Pf Dd2 growth
COc1ccc(CCNC(=O)c2c(C)noc2-c2cccc(F)c2)cc1	5%
CC(=O)N1CC2(CCCN2Cc2cccc(C(N)=O)c2)Cc2ccccc21 (stereo not given)	-5%
CCN(CC)C(=O)C(C)[C@@H]1CC[C@@]2(C)Cc3sc(NC(=O)C4CC4)nc3[C@@H](C)[C@@H]2[C@H]1O (stereo not given in full)	32%
Cc1cccc(-n2nc(C)c(CCC(=O)N(C)C(C)C)c2Oc2ccccc2)c1	-7%
COCCNC(=O)[C@@H]1C[C@H](Oc2ccccc2)CN1C(=O)CC1CCCCC1	5%
CCN(CC)C(=O)c1c(NC(=O)c2cccc(C)c2)sc2c1CCC(C)C2 (stereo not given)	-18%
COc1ccc(C2Cn3nnc(C(=O)N4CCC(C(=O)NC5CCCCCC5)CC4)c3CO2)cc1 (stereo not given)	i
COc1cc(OC)cc(C(=O)Nc2ccc(-c3nc4ccccc4s3)c(C)c2)c1	18%[5.79 µM]
COc1cccc(CNC(=O)c2ccc3oc(=O)n(Cc4ccccc4)c3c2)c1	9%
Cc1ncoc1C(=O)N1CCC(N2C[C@H](O)C[C@H]2C(=O)NC2CCCCC2)CC1	i
O=C1CC(c2ccccc2)N(C(=O)CNC(=O)c2n[nH]c3ccccc23)CCCCCCN1 (stereo not given)	10µM*
CN1C[C@@H](NC(=O)CCC(=O)O)C[C@H]1c1nc(-c2ccc3ccccc3c2)no1	5%[44.1 µM]
C=C[C@H]1CN2CC[C@H]1C[C@@H]2CNC(=O)Nc1ccc(C(C)=O)cc1	-31%[44.1 µM]
O=C(C1CN(c2ccccc2)C(=O)N1)N1CCC(Cc2ccccc2)CC1 (stereo not given)	i
